Hits are enriched below; roughly 19% of the tested compounds scored in any of these assays.
Pf growth 96h – Primary qHTS for delayed death inhibitors of the malarial parasite plastid, 96 hour incubation; 6.9% of 320,000 active; P. falciparum luciferase reporter growth, 96 h; AID 504834, 2011; Potency, µM (doses to about 28.7 µM), hits mostly inhibitors
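Erythrocytes infected with luciferase-expressing P. falciparum were dispensed at 2% hematocrit and 0.05% parasitemia (final), then incubated with compounds 96 hours at 37 C in 5% CO2. Luminescence after detection reagent addition reported growth.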
Shiga toxin inh – A qHTS for Small Molecule Inhibitors of Shiga Toxin. Vero cells, Shiga toxin protein synthesis inhibition reporter. inhibition, % at 38.7 µM. 9.2% of 290,000 active. AID 2315, 2010; in the data active means inhibition mostly above about 28%, no sharp cut-off; inactive means mostly below about 43%
AMA1-RON2 inh – qHTS for Inhibitors of AMA1-RON; Towards Development of Antimalarial Drug Lead: Primary Screen; Potency, µM (titrated, usually from 58.2 µM), most hits filed as inhibitors; AID 720542, 2013; 0.2% of 360,000 active; Plasmodium falciparum AMA1 (3D7) - RON2 peptide interaction; AlphaScreen AMA1-biotinylated RON2 peptide binding; further: nearly all actives have a fitted effect of over 45% in size
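AMA1 (3D7) with his tag at 25 nM final met compounds first, then biotinylated RON2 peptide at 25 nM; detection used donor plus acceptor beads, 10 µg/mL apiece, read by AlphaScreen after 30 min at room temperature.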
Pf growth 48h – Primary qHTS for delayed death inhibitors of the malarial parasite plastid, 48 hour incubation | P. falciparum luciferase growth in erythrocytes, 48 h | Potency, µM (top dose mostly 28.7 µM), most hits filed as inhibitors | 5.9% of 310,000 active
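Luciferase-expressing parasites in RBCs, 2% Hct / 0.1% parasitemia final; RPMI 1640 + 0.5% Albumax; 37 C, 5% CO2, one generation; luminescence read-out, lower signal = inhibition.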
CHX counter – Cycloheximide Counterscreen for Small Molecule Inhibitors of Shiga Toxin; cell reporter, cycloheximide protein synthesis inhibition counterscreen; max response, %; 12% of 300,000 active; AID 2314, 2010; in the data active means max response mostly above about 13%, no sharp cut-off; inactive means mostly below about 14%; further: read at 38.3 µM for the half of the compounds with a filed dose
SARS PLpro yeast – qHTS of Yeast-based Assay for SARS-CoV PLP. S. cerevisiae expressing SARS-CoV PLpro, growth rescue. Potency, µM (highest dose often 32.9 µM), hits mostly activators. 0.19% of 330,000 active. AID 485353, 2010; calls by dose curve; further: nearly all actives have a fitted effect of over 55% in size
Numbers stand for hits; – = inactive; ? = inconclusive; · = not tested or not shown; [ ] = remark or other dose. Unless noted, the call rests on the fitted dose curve; in most records, active means well fitted curve in the direction sought with a large enough effect; inconclusive means small, poorly fitted or top-dose-only effect, or another doubt; inactive means no such curve, though single readings can be large; an effect the other way counts as inactive or inconclusive.

SMILES | Pf growth 96h | Shiga toxin inh | AMA1-RON2 inh | Pf growth 48h | CHX counter | SARS PLpro yeast
O=c1[nH]c(C2CCN(S(=O)(=O)c3ccccc3)CC2)nc2c1nnn2Cc1c(F)cccc1Cl | 5.2µM | – | – | ? | – | –
O=[N+]([O-])c1cc2c(cc1CN1CCN(c3ccccc3)CC1)OCO2 | ? | · | – | – | 34.9 | –
O=C(C1=C[C@H](c2ccc(Br)cc2)C[C@H](OCCCCO)O1)N1CCN(Cc2ccc3c(c2)OCO3)CC1 | 4.1µM | – | – | 1.5µM | – | –
Cc1cc(C)nc(CCNC(=O)c2cc(COc3ccccc3)on2)n1 | ? | 55.7 | – | – | 35.7 | –
CN(c1ccccc1)S(=O)(=O)c1cccc(NC(=O)CCNC(=O)c2ccc([N+](=O)[O-])cc2)c1 | · | · | – | · | · | –
CC(c1ccccc1)n1cncc1C(=O)O (stereo unspecified) | 1.5µM | – | – | – | – | –
CN(CC(=O)Nc1cccc(F)c1)C(=O)c1ccc(C(=O)c2ccccc2)cc1 | 9.3µM | · | – | ? | · | –
Cc1cc(C)c2oc(=O)cc(CN3CCCCC3)c2c1 | ? | – | – | ? | – | –
N#Cc1ccc(-c2cccnc2)nc1SCC(=O)c1ccccc1 | – | 82.2 | – | – | 36.7 | –
O=C(NC1CCCCCC1)C1CC(=O)N(Cc2ccccc2)C1 (stereo unspecified) | – | – | – | – | – | –
CCCn1c(=O)c(C(=O)NCCc2ccc(OC)c(OC)c2)c(O)c2ccccc21 | – | – | – | ? | – | ?
COc1ccc(N(CC(=O)N/N=C/c2ccco2)S(=O)(=O)c2ccccc2)cc1 | – | – | – | – | – | –
CNS(=O)(=O)c1ccc2nc(NC(=O)c3ccc(N4C(=O)CCC4=O)cc3)sc2c1 | 3.7µM | – | – | ? | – | –
O=C(Nc1nccs1)c1ccc(COc2ccccc2Br)o1 | · | 53 | – | ? | 41 | –
O=C1NCCN(Cc2ccc(-c3ccccc3)cc2)C1CC(=O)N1CCN(CCO)CC1 (stereo unspecified) | – | – | – | – | – | –
N#CC(Cc1ccccc1OC(F)F)c1nc2ccccc2[nH]1 (stereo unspecified) | – | – | – | ? | – | –
Cc1cc(-c2ccccc2)n2ncnc2n1 | – | – | – | – | – | –
CC(=O)Nc1cccc(-c2csc(Nc3ccccn3)n2)c1 | – | 90.3 | – | – | 44.5 | –
COC(=O)c1sc2nc(SCc3cccc(Cl)c3)n(N)c(=O)c2c1C | 9.3µM | – | – | – | – | ?
COc1ccccc1NC(=O)CN1CCN(C(=O)c2ccco2)CC1 | – | – | – | 2.1µM | – | –
CCOC(=O)N1CCN(S(=O)(=O)N2CCCC(C(=O)NCc3ccc(C)cc3)C2)CC1 (stereo unspecified) | · | · | – | · | · | ·
CC1(C)CC(=O)C2=C(C1)Nc1ccccc1NC2c1cc(Cl)ccc1O (stereo unspecified) | ? | – | – | – | – | –
COC(=O)C(Cc1c[nH]c2ccccc12)NC(=O)c1cc(-c2ccc(OC)c(OC)c2)oc1C (stereo unspecified) | ? | – | – | 2.9µM | – | –
CNc1ccccc(-c2ccc3ccccc3n2)c1=O | – | 52 | – | – | 59 | –
CCOc1ccccc1NC(=O)C1CCCN(c2c(CC)c(C)nc3ncnn23)C1 (stereo unspecified) | – | – | – | 10.4µM | – | –
SMILES | Pf growth 96h | Shiga toxin inh | AMA1-RON2 inh | Pf growth 48h | CHX counter | SARS PLpro yeast
O=C1CCCN1CCCNc1ncnc2c1[nH]c1ccc(Cl)cc12 | ? | – | – | ? | 13.1 | –
Fc1ccc(CN2CCN(c3ncccn3)CC2)c(F)c1 | ? | – | – | – | – | –
COc1ccccc1NC(=O)C(C)Sc1nnnn1C (stereo unspecified) | 12µM | – | – | – | – | –
C=CCNC(=S)Nc1cc(C)ccn1 | – | – | – | ? | – | –
CNC1=C(N(C(C)=O)c2ccc(Br)cc2)C(=O)c2ccccc2C1=O | 0.029µM | – | – | 0.042µM | – | –
CCCc1cc(=O)n2[nH]c(-c3ccc(C)cc3)cc2n1 | – | 73.4 | – | – | 39.2 | –
CSc1ccccc1NC(=O)c1cc(-c2ccc3c(c2)OCO3)on1 | – | 61.2 | – | – | – | –
Cc1cccc(C)c1NC(=O)C1(C)CN(S(C)(=O)=O)CC(=O)N1Cc1cccc(F)c1 (stereo unspecified) | · | · | – | · | · | ·
COCCNC(=O)c1cccc2c(-c3cnn(C)c3)coc12 | · | · | – | · | · | ·
NC(=O)Cn1cnc2nc3n(c2c1=O)CCC3 | – | – | – | – | – | –
O=C(Oc1cccc(-c2cnc3ccccc3n2)c1)c1ccco1 | – | – | – | – | 45.4 | –
COc1ccccc1NC(=S)N(Cc1ccccc1)Cc1cccs1 | 13µM | – | – | – | – | –
COc1ccc(-c2csc(N(CC3CCCO3)C(=O)c3cccs3)n2)cc1 (stereo unspecified) | – | – | – | · | – | –
Nc1ncnc(NNC(=O)CNC(=O)c2c(F)cccc2Cl)c1[N+](=O)[O-] | – | – | – | – | – | –
COc1ccc(CCN2C(=O)c3[nH]nc(-c4ccccc4O)c3C2c2cccc(Cl)c2)cc1 (stereo unspecified) | 1.85µM | – | – | 3.29µM | – | –
O=C(O)Cc1sc(Nc2cccc3ccccc23)nc1-c1ccccc1 | ? | · | – | ? | · | –
CC(=O)NC12CC3CC(C1)CC(C(=O)Nc1nccs1)(C3)C2 | 6.6µM | – | – | ? | – | –
CCOC(=O)C1=C(C)Nc2nc(SCC)nn2C1c1ccc(OC)cc1 (stereo unspecified) | 13µM | – | – | – | – | –
O=C(C1CC(c2ccccc2O)=NO1)N1CCc2ccccc2C1 (stereo unspecified) | – | – | – | · | – | –
O=C(c1ccc(Nc2nccc(-c3cc4ccccc4s3)n2)cc1)N1CCC(N2CCCC2)CC1 | · | – | · | · | – | ·
CCN(CC1COc2ccccc2O1)C(=S)NCCCN(C)C (stereo unspecified) | 10.4µM | – | – | – | – | –
CC(C)C(=O)Nc1cccc(COc2ccc(CN(CCc3ccccc3)C(=O)OC(C)(C)C)cc2)c1 | · | · | – | · | · | ·
CCSc1nc2c(cnn2-c2ccc(C)c(C)c2)c(=O)[nH]1 | – | – | – | · | – | –
CN1CCN(c2nc(-c3ccncc3)nc3ccccc23)CC1 | · | – | – | 9.3µM | – | –
O=C(O)c1ccc(N2C(=O)CC(N3CCN(c4cccc(C(F)(F)F)c4)CC3)C2=O)cc1 (stereo unspecified) | – | – | – | – | – | –
CN(Cc1ccccc1)C(=O)CC(=O)N(C)Cc1ccccc1 | – | 52.1 | – | – | 27.5 | –
COc1ccc(C2SCCN2C(=S)Nc2cccc(C(F)(F)F)c2)cc1 (stereo unspecified) | 9.3µM | – | – | 2.3µM | – | –

Compound activity from PubChem BioAssay.
